# Screening results as filed in PubChem BioAssay.
# IL-1B inflam inh: qHTS for Inhibitors of Inflammasome Signaling: IL-1-beta AlphaLISA Primary Screen. THP-1 LPS/ATP IL-1B secretion, AlphaLISA, 16 h; stronger effect = lower value. activity change, % at 57.5 µM. actives 4.7% (n = 360,000); in the data active = activity change below about -50%; inconclusive = mostly about -30% to -49%
#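 THP-1 cells pretreated 1 hr with compounds (up to 57.5 uM final), then stimulated with LPS (250 ng/mL final) plus ATP (1.25 mM final); secreted IL-1B measured by AlphaLISA after 16 hr, decreased signal indicating inhibition.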
# DT40 TDP1 CPT: qHTS for Inhibitors of human tyrosyl-DNA phosphodiesterase 1 (TDP1): qHTS in cells in presence of CPT. chicken DT40 Tdp1-/-;hTDP1 cells + 20 nM CPT, ATP luminescence, 48 h. Potency, µM (series often up to 46.2 µM), for the others: top-dose activity change, negative = growth inhibition, actives largely listed as inhibitors. actives 12% (n = 420,000); note: potency is the fitted concentration of half-maximal effect; nearly all actives have a fitted effect of over 55% in size
#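 Chicken DT40 Tdp1-/- cells complemented with human TDP1, 400 cells/well, exposed to compounds plus 20 nM camptothecin for at least 48 h at 37 C; viability read as ATP content by CellTiter-Glo luminescence.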
# HT1080NT lethal: qHTS for induction of synthetic lethality in tumor cells producing 2HG: qHTS for the HT-1080-NT fibrosarcoma cell line; Potency, µM (doses to about 46.1 µM), without a hit: at the highest dose activity, negative = less viability, most hits filed as cytotoxic; actives 1.6% (n = 360,000); HT-1080-NT fibrosarcoma viability, CellTiter-Glo ATP luminescence, 48 h; AID 686970, 2013;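 note: NT is the 2HG producing partner of a matched IDH1 knockdown line; potency is the fitted concentration of half-maximal effect; 0% = DMSO-treated cells and -100% = media-only wells without cells; nearly all actives have a fitted effect of over 55% in size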
#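 HT-1080-NT fibrosarcoma cells (2HG-overproducing), 750 cells/well in RPMI with 5% FBS, dosed after 2 h and incubated 48 h at 37C. CellTiter-Glo luminescence normalized to DMSO and no-cell wells; concentration-response curves fitted and classed.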
# HT1080 IDH1KD tx: qHTS for induction of synthetic lethality in tumor cells producing 2HG: qHTS for the HT-1080-IDH1KD cell line; HT-1080 IDH1 knockdown viability, ATP luminescence, 48 h; AID 686971, 2013; Potency, µM (series often up to 46.1 µM), for inactives: top-dose activity, negative = toxicity, usual class: cytotoxic; actives 2% (n = 360,000);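 note: potency is the fitted concentration of half-maximal effect; 0% = DMSO wells and -100% = cell-free medium wells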
#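 % activity derives from luminescence (CellTiter-Glo), normalised to DMSO and no-cell wells. HT-1080-IDH1KD cells, 750/well, had 48 h compound exposure at 37 °C.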
# TDP1 cell noCPT: qHTS for Inhibitors of human tyrosyl-DNA phosphodiesterase 1 (TDP1): qHTS in cells in absence of CPT; DT40 Tdp1-/- hTDP1 cells, no CPT, ATP luminescence, 48 h; Potency, µM (series often up to 46.2 µM), without a hit: at the top dose activity change, negative = growth inhibition, usual class: inhibitors; actives 15% (n = 420,000); AID 686978, 2013; note: potency is the fitted concentration of half-maximal effect; nearly all actives have a fitted effect of over 55% in size
#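 Stably hTDP1-transfected Tdp1-null chicken DT40 cells were treated with library compounds minus camptothecin and grown for at least 48 hr at 37 °C, after which cellular ATP was quantified by luminescence.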
# * marks the source's active call; other numbers are inactive results; i = inactive; ? = inconclusive; / = no result shown; [ ] = dose if it differs, or a comment. A selection: hits, their analogues and other compounds. The true share with any hit is near 19%. Unless noted, calls come from the whole dose curve; as a rule, active = well fitted curve in the direction sought with a large enough effect; inconclusive = small, poorly fitted or top-dose-only effect, or another doubt; inactive = no such curve, though single readings can be large; an effect the other way counts as inactive or inconclusive. Unless noted, % is set by controls: 0 for no effect and ±100 for the full control effect.
SMILES,IL-1B inflam inh,DT40 TDP1 CPT,HT1080NT lethal,HT1080 IDH1KD tx,TDP1 cell noCPT
Cc1nonc1C(=O)N/N=C/c1ccncc1,15.1,4.5%,13.1%,-0.2%,9.7%
CCN(CC)S(=O)(=O)c1ccc(C(=O)NCCSc2c(-c3ccc(OC)cc3)[nH]c3ccccc23)cc1,/,7.31µM*,/,/,3.66µM*
CC1=NN(c2ccccc2)C(=O)/C1=C\c1cc(C)n(C)c1C,-2.4,-10.2%,-1.3%,3.2%,-26.1%
COC(=O)c1ccc(CSc2nc3ccccc3[nH]2)o1,5.7,-24.1%,6.0%,4.6%,-8.4%
Cc1nn(-c2ccc([N+](=O)[O-])cc2)c2c1C(c1ccc(OC(F)F)cc1)N1C(=N2)C(=O)Nc2ccccc21 (stereo not drawn),?,5.17µM*,2.7%,-0.9%,4.61µM*
O=C(Nc1ccc(S(=O)(=O)N2CCOCC2)cc1)c1cccnc1,-9.0,-1.0%,6.7%,-2.9%,?
COCCCNC(=O)c1c(NC(=O)c2nc(S(C)(=O)=O)ncc2Cl)sc2c1CCCC2,/,1.03µM*,/,/,0.731µM*
CC(C)c1ccc2[nH]c(O)c(N=NC(=O)c3ccc(CSc4nncn4C)cc3)c2c1,?,23.1µM*,-6.9%,-5.5%,16.4µM*
CNC(=O)c1ccc(NC(=O)Cc2ccc(S(=O)(=O)N3CCOCC3)s2)cc1,0.1,-1.8%,-0.4%,-3.7%,-20.6%
O=C(Nc1cc(S(=O)(=O)Nc2ccc(Cl)cc2)ccc1O)c1ccc(S(=O)(=O)N2CCCCCC2)cc1,-0.5,?,-28.9%,?,20.6µM*
Cc1ccc(-c2c(C#N)c(N)n(-c3ccccc3C)c(=O)c2C#N)cc1,0.0,?,-14.1%,3.1%,-28.0%
Cc1onc(-c2c(F)cccc2Cl)c1C(=O)OCn1nnc2ccccc2c1=O,51.7,?,-2.1%,-20.6%,23.1µM*
COc1cccc(-c2nc(N3CCN(Cc4ccccc4)CC3)c3ccccc3n2)c1O,34.3,?,-0.4%,-2.9%,16.4µM*
CCN1CCN(CCCNC(=O)c2ccc3nc(Cc4ccccc4)oc3c2)CC1,/,9.2%,/,/,21.7%
Cc1ccccc1N1C(=O)C(Cl)=C(N2CCCCCC2)C1=O,10.2,29.1µM*,-1.4%,-6.0%,?
Cc1ccc(N2CCN(C(=O)c3ccccc3NC(=O)C3CC=CCC3C(=O)O)CC2)cc1 (stereo not drawn),43.5,-14.9%,-0.8%,-0.8%[9.24 µM],-13.7%
Cc1cc(C)cc(N2C(=O)CSC23C(=O)N(CC(N)=O)c2ccccc23)c1 (stereo not drawn),/,3.8%,/,/,11.0%
Cc1ccc(C)c(COC(=O)c2cc(S(=O)(=O)N3CCCCC3)ccc2N2CCOCC2)c1,-9.5,?,-0.9%,2.6%,13µM*
C=CCNc1nc(-c2ccc(O)c(C(N)=O)c2)cs1,-6.8,13µM*,1.2%,3.4%,18.4µM*
CCCN(Cc1ccccc1)C(=S)Nc1ccc(F)cc1,-9.7,13.3%,15.3%,0.8%,-10.5%
COc1ccc(S(=O)(=O)NC(C)C(=O)NCc2ccccn2)cc1OC (stereo not drawn),2.7,-2.3%,25.9%,11.3%,-6.8%
Cc1cc(Nc2ccccc2Cl)n2nc(-c3ccco3)nc2n1,/,?,/,/,25.9µM*
O=C(NC(=S)NC1CCCCC1)c1ccccc1[N+](=O)[O-],64.7,-1.6%,15.0%,-0.3%,-21.2%
O=C(NC1CCCC1)C(c1cccs1)N(CC1CCCO1)C(=O)Cc1cccs1 (stereo not drawn),6.4,?,0.3%,3.6%,20.6µM*
CC(C)(C)C1CCc2onc(C(=O)Nc3sc4c(c3C(N)=O)CCCC4)c2C1 (stereo not drawn),/,18.6%,/,/,-26.9%
SMILES,IL-1B inflam inh,DT40 TDP1 CPT,HT1080NT lethal,HT1080 IDH1KD tx,TDP1 cell noCPT
CCn1nc(C)c(CNC(=O)C2CCC(=O)N(Cc3ccc(Cl)cc3)C2)c1C (stereo not drawn),6.6,7.8%,8.0%,6.3%,-4.2%
CCOc1ccc(NC(=O)CSc2ncc3c(n2)-c2ccc(Cl)cc2N(Cc2ccccc2)S3(=O)=O)cc1,/,-13.3%,/,/,-3.9%
COc1ccc(CCN2CC(C(=O)NCCCn3nc(C)cc3C)CCC2=O)cc1 (stereo not drawn),10.8,-21.0%,0.6%,0.2%,19.1%
O=C1C=C(Nc2ccccc2)c2ccccc2C1=O,10.5,7.31µM*,?,5.17µM*,4.61µM*
Cc1c(CC(=O)N2CCCCC2)c(=O)oc2cc(O)ccc12,/,-4.1%,/,/,3.7%
COc1cccc2cc(C(=O)NCc3ccccc3)c(=N)oc12,-105.4*,20.6µM*,-3.7%,-14.4%,?
Cc1cc(C)c[n+](CC(=O)c2c(C)cc(C)c([N+](=O)[O-])c2C)c1,16.4,-6.9%,-4.3%,-3.6%,10.5%
COc1ccc(/C=N/NC(=O)c2cccc(C(=O)N/N=C/c3ccc(OC)c(OC)c3)n2)cc1OC,-5.8,0.7%,-8.6%,-4.5%,-7.3%
Cn1c(SCC(=O)N2CCCc3ccccc32)ncc(C(=O)Nc2ccc(Cl)cc2)c1=O,/,-18.7%,/,/,-19.5%
Cc1ccc(C)c(Cn2c(C(C)NC(=O)c3ccccc3)nc3ccccc32)c1 (stereo not drawn),/,?,/,/,20.6µM*
COc1ccc(-c2cn(-c3ccc(C)c(C)c3)c(=S)[nH]2)cc1OC,-16.3,-23.2%,-3.6%,-1.4%,16.4µM*
COc1ccc(Nc2c(-c3ccc(N4CCOCC4)cc3)nc3ncccn23)cc1OC,/,-14.4%,/,/,-25.1%
C=CCNC(=O)c1onc(CCl)c1C(=O)OC,110.2,23.1µM*,?,25.9µM*,?
Cc1ccc(C)c(N2CCN(C(=O)c3ccc4c(c3)c(C)c(C)n4C)CC2)c1,3.0,23.1µM*,?,?,16.4µM*
